Screens deposited in PubChem by National Center for Advancing Translational Sciences (NCATS).
JMJD2A Tudor: JMJD2A Tudor domain (human) inhibition; Potency, µM (titrated, usually from 114 µM), without a hit: top-dose activity change, negative = inhibition, actives largely listed as inhibitors; AlphaScreen JMJD2A-Tudor / H3K4me3 peptide binding; O75164; 390,000 tested, 4.4% active; also: potency is read from the fitted curve at half-maximal effect; % is scaled to controls: 0 for no effect and ±100 for the full control effect; nearly all actives have a fitted effect of over 50% in size
BAZ2B block: blocks human BAZ2B | AlphaScreen BAZ2B-H3K14Ac peptide displacement | Potency, µM (top dose mostly 114 µM), inactives show at the top dose activity change, negative = inhibition, usual class: inhibitors | 360,000 tested, 4.4% active | AID 504333; also: potency is read from the fitted curve at half-maximal effect; % is scaled to controls: 0 for no effect and ±100 for the full control effect; nearly all actives have a fitted effect of over 60% in size
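AlphaScreen displacement of biotin-H3(5-23)K14Ac peptide (50 nM final) from BAZ2B (50 nM final) in PBS pH 7.4, 0.01% Tween-20; complex preformed 30 min RT, then compounds (top 110 uM) 30 min RT, beads 20 min dark.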
HP1b binding inh: blocks HP1-beta chromodomain binding to methylated histone tails. AlphaScreen HP1-beta / biotin-H3K9me3 peptide binding. Potency, µM (titrated, usually from 114 µM), without a hit: at the top dose activity change, negative = inhibition, actives largely listed as inhibitors. 390,000 tested, 0.56% active; also: potency is read from the fitted curve at half-maximal effect; nearly all actives have a fitted effect of over 70% in size
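AlphaScreen: HP1-beta (50 nM) preformed 30 min with biotin-H3(1-18)K9me3 peptide (50 nM) in PBS pH 7.4, 0.01% Tween-20. Compound added for 30 min at RT, then streptavidin donor/nickel chelate acceptor beads (10 ug/mL) for 30 min.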
G9a block: inhibitors of human histone lysine methyltransferase G9a. Potency, µM (titrated, usually from 102 µM), inactives show at the highest dose activity, negative = inhibition, usual class: inhibitors. 350,000 tested, 8.8% active. AID 504332. Q96KQ7. G9a H3K9 monomethylation, AlphaScreen, 2 h; also: potency is read from the fitted curve at half-maximal effect; % is scaled to controls: 0 for no effect and ±100 for the full control effect; nearly all actives have a fitted effect of over 75% in size
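G9a (20 nM) preincubated 15 min RT with compounds, then 500 nM biotinylated H3K9 peptide and 20 uM SAM added; 2 h RT reaction. Monomethyl-H3K9 product detected by AlphaScreen with anti-H3K9me1 antibody, streptavidin donor and anti-rabbit IgG acceptor beads.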
PI5P4K alpha inh: PI5P4K alpha (human) kinase inhibition; P48426; PI5P4Kalpha enzyme, ADP-Glo luminescence, 60 min; hits give low values; max response, %; AID 652105; 330,000 tested, 1.2% active; active = max response of -50% or lower; inconclusive = between -30% and -50%; inactive = -30% or higher; also: value at the top dose of about 77 µM; % is scaled to controls: 0 for no effect and ±100 for the full control effect
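PI5P4Kalpha ADP-Glo assay; 5 microM ATP final; 60 min RT reaction; HEPES pH 7.4/EGTA/CHAPS, 5% DMSO; controls lacking substrate or enzyme; luminescent end-point.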
PLK1 PBD block: inhibitors of human PLK1 polo-box domain binding | Potency, µM, without a hit: max response, negative = inhibition, hits mostly inhibitors | Plk1 PBD binding of FITC phosphopeptide, fluorescence polarization | 360,000 tested, 2.8% active; also: potency is read from the fitted curve at half-maximal effect; series mostly up to about 57 µM; % is scaled to controls: 0 for no effect and ±100 for the full control effect; nearly all actives have a fitted effect of over 65% in size
* = called active by the depositor; [ ] = another dose, or the depositor's remark. The list is not random: actives were taken first. Their share in the collection is about 12%. Unless noted, calls follow the shape of the dose curve; as a rule, active = well fitted curve in the direction sought with a large enough effect; inconclusive = small, poorly fitted or top-dose-only effect, or another doubt; inactive = no such curve, though single readings can be large; an effect the other way counts as inactive or inconclusive.

What do the screens show for `CC(=O)c1ccccc1NS(=O)(=O)c1cccc2nsnc12`?
JMJD2A Tudor: inconclusive; BAZ2B block: 50.1µM*; HP1b binding inh: inconclusive; G9a block: 50.1µM*; PI5P4K alpha inh: inconclusive; PLK1 PBD block: -17.8%

What do the screens show for `CCn1c(COc2ccccc2)nnc1SCC(=O)c1cccc([N+](=O)[O-])c1`?
JMJD2A Tudor: inconclusive; BAZ2B block: -33.9%; HP1b binding inh: -5.1%; G9a block: 39.8µM*; PLK1 PBD block: -26.1%

Results for COc1ccc2oc(C(=O)Nc3nc(-c4ccccn4)cs3)c(C)c2c1 ?
JMJD2A Tudor: -22.3%; BAZ2B block: -0.2%; HP1b binding inh: 9.7%; G9a block: 50.1µM*; PI5P4K alpha inh: inconclusive; PLK1 PBD block: -9.5%

What do the screens show for `CC(C)CCN(Cc1ccco1)C(=O)Cn1ncc2c([nH]c3ccccc32)c1=O`?
JMJD2A Tudor: -16.2%; BAZ2B block: -2.3%; HP1b binding inh: 18.8%; G9a block: -28.0%[59 µM]

How did CCN(CC(=O)Nc1ccccc1OC)C(=O)CSCc1ccc(C)cc1 do in these assays?
JMJD2A Tudor: -4.9%; BAZ2B block: -5.7%; HP1b binding inh: 29.6%; G9a block: 2.4%[59 µM]; PI5P4K alpha inh: 8.6; PLK1 PBD block: 0.9%

What do the screens show for `O=C(CC1Oc2ccccc2NC1=O)NC1CCCC1` (stereo not given)?
JMJD2A Tudor: -6.2%; BAZ2B block: -3.1%; HP1b binding inh: 51.1%; G9a block: -6.6%; PI5P4K alpha inh: -5.6; PLK1 PBD block: 0.6%

Results for CCOc1ccc(Nc2nn(-c3ccc(OC(F)(F)F)cc3)nc2C(C)=O)cc1 ?
JMJD2A Tudor: -11.9%; BAZ2B block: -1.4%; HP1b binding inh: 47.9%; G9a block: 6.9%[59 µM]

How did CCN1C[C@@H]2[C@@H]3C(=O)N(Cc4ccccc4)C(=O)[C@@H]3[C@](C)(C1=O)N2C(=O)c1ccc(Br)cc1 do in these assays?
JMJD2A Tudor: -10.5%; HP1b binding inh: 42.5%; PI5P4K alpha inh: -1.0; PLK1 PBD block: -1.4%

Results for O=C(c1ccco1)N1CCC2(CCCN(c3ncccn3)C2)CC1 ?
G9a block: -3.7%[12.7 µM]

Results for Cc1ccc(S(=O)(=O)N(C)CC(=O)N2CCOCC2)cc1 ?
JMJD2A Tudor: 79.4µM*; BAZ2B block: -6.2%; HP1b binding inh: inconclusive; G9a block: 3.6%[59 µM]; PI5P4K alpha inh: -3.5; PLK1 PBD block: inconclusive

How did Cc1noc(C)c1-c1nc(Nc2ccc(F)cc2)c2ccccc2n1 do in these assays?
G9a block: 8.1%[0.501 µM]

How did COc1ccc(-c2cnnc(N/N=C/c3ccc(C)o3)n2)cc1 do in these assays?
JMJD2A Tudor: 14.1µM*; BAZ2B block: -2.9%; HP1b binding inh: -21.0%; G9a block: 22.3%; PI5P4K alpha inh: -17.1; PLK1 PBD block: 5.97µM*

What do the screens show for `Cc1ccc(NC(=O)CCC(=O)NNS(=O)(=O)c2ccc(Cl)cc2)cc1C`?
JMJD2A Tudor: -2.8%; BAZ2B block: -11.1%; HP1b binding inh: 42.1%; G9a block: -12.1%; PI5P4K alpha inh: 1.6; PLK1 PBD block: -6.5%

Results for Cc1nn(-c2ccc3ccccc3c2)c(=O)c2ccccc12 ?
JMJD2A Tudor: 23.4%; BAZ2B block: 12.5%; HP1b binding inh: 51.5%; G9a block: 58.2%; PI5P4K alpha inh: 3.0; PLK1 PBD block: -12.9%

Results for O=C(CCn1c(=O)oc2ccccc21)N1CCCCCC1 ?
JMJD2A Tudor: 14.9%; BAZ2B block: -4.6%; HP1b binding inh: 26.4%; G9a block: 8.1%[59 µM]; PI5P4K alpha inh: -1.5; PLK1 PBD block: 0.2%

How did c1ccc(N2CCN(Cc3ccnc4ccccc34)CC2)cc1 do in these assays?
JMJD2A Tudor: 56.2µM*; BAZ2B block: inconclusive; HP1b binding inh: 24.9%; G9a block: 4.47µM*; PLK1 PBD block: -5.0%

What do the screens show for `Cc1ccc(C2CC(=O)Oc3ccc(C(C)(C)C)cc32)cc1` (stereo not given)?
G9a block: 77.8%
